# Screening data from PubChem BioAssay.
# PI4K2A inh – PI4K2A (human) kinase inhibition | purified PI4K2A, ADP-Glo luminescence, 1 h; hits give low values | activity change, negative = inhibition, % at 76.9 µM | actives 0.13% (n = 420,000) | AID 1346378; in the data active = activity change below about -50%; inconclusive = mostly about -30% to -49%;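 also: -100% = wells without enzyme as full effect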
# Target sequence (Q9BTU6 whole entry, looked up): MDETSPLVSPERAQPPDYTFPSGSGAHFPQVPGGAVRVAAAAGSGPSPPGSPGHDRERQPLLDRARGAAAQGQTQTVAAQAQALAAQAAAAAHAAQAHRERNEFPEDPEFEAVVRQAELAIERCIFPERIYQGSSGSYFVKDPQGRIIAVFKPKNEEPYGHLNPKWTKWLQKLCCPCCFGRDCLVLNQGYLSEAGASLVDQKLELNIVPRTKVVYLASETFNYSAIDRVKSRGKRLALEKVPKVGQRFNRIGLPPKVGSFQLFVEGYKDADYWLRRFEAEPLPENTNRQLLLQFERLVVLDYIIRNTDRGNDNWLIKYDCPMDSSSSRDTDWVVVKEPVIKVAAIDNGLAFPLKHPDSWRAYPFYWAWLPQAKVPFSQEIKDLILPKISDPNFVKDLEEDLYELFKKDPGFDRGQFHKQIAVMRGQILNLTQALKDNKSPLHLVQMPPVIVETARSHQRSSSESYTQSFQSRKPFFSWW
#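 PI4K2A activity was measured by ADP-Glo luminescence: enzyme (4 ug/mL stock) and phosphatidylinositol (1.2 mM stock) in Tris pH 7.5/MgCl2/EGTA/Triton X-100 buffer were reacted with ATP (300 microM stock) for one hour at ambient temperature.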
# Giardia kill – kills Giardia lamblia; Giardia lamblia trophozoite viability; actives 0.15% (n = 340,000); activity change, % at 7.66 µM, hits read low; in the data active = activity change below about -80%; inconclusive = between about -30% and that limit;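 also: parasites exposed to compound for two days anaerobically before the ATP read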
#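 Anaerobic 48 hrs incubation at 37 deg C of 100 trophozoites/well with test compounds; ATPLite 1-Step luminescence, 15-30 min RT, reports cellular ATP as viability.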
# Nrf2 inh – Nrf2 pathway inhibition | A549 ARE-Fluc reporter, luciferase luminescence, 18-24 h | Potency, µM (series often up to 46 µM), without a hit: at the top dose activity change, negative = inhibition, actives largely listed as inhibitors | actives 2.1% (n = 360,000) | AID 504444; also: potency is read from the fitted curve at half-maximal effect; nearly all actives have a fitted effect of over 60% in size
#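 A549 ARE_Fluc cells (5000/well, 5% FBS OPTI-MEM) pre-incubated 2 h, then treated with compounds 18-24 h at 37C/5% CO2 in concentration-response. CellTiter-Fluor viability read first; BugLite luciferase luminescence after 15 min at room temperature gives Nrf2 activity.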
# KB-V1 MDR tox – kills drug-selected multidrug resistant KB-V1 cells | KB-V1 MDR cells viability, CellTiter-Glo, 72 h | Potency, µM (series often up to 46.1 µM), most hits filed as cytotoxic | actives 3.4% (n = 400,000) | AID 1347076; also: potency is read from the fitted curve at half-maximal effect; nearly all actives have a fitted effect of over 60% in size
#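 Potencies derive from concentration-effect curves fitted to normalized luminescence (CellTiter-Glo) of KB-V1 cells treated for 72 h at 37 degrees C in phenol-red-free DMEM containing 10% FBS.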
# KB-3-1 cytotox – KB-3-1 parental cell cytotoxicity. KB-3-1 viability, CellTiter-Glo ATP luminescence, 72 h. Potency, µM (top dose mostly 46.1 µM), actives largely listed as cytotoxic. actives 1.4% (n = 400,000); also: potency is read from the fitted curve at half-maximal effect; nearly all actives have a fitted effect of over 60% in size
#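 72 h, 37 °C compound treatment of KB-3-1 parental cells; CellTiter-Glo added, 10 min, luminescence read. Data corrected against DMSO-only plates and normalized before curve fitting.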
# A549 tox – counter-screen for Nrf2 inhibitors: cytotoxicity in A549 cells; Potency, µM (titrated, usually from 46 µM), for inactives: top-dose activity change, negative = cytotoxicity, hits mostly inhibitors; A549 ARE-Fluc cells, CellTiter-Fluor viability, 18-24 h; actives 0.16% (n = 390,000); also: potency is read from the fitted curve at half-maximal effect
#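 A549 ARE-Fluc cells in 5% FBS OPTI-MEM, 5000 cells/well, rested 2 h then exposed to compounds in concentration-response for 18-24 h at 37 °C. Viability by CellTiter-Fluor fluorescence (Ex 405/Em 525) after 30 min; luciferase luminescence (BugLite, 15 min, RT) read afterwards.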
# Numbers without * were called inactive; i = inactive; ? = inconclusive; / = no result given. Shown are actives, neighbours in structure and some others; about 5.7% of the full set was active somewhere. Unless noted, calls follow the shape of the dose curve; as a rule, active = well fitted curve in the direction sought with a large enough effect; inconclusive = small, poorly fitted or top-dose-only effect, or another doubt; inactive = no such curve, though single readings can be large; an effect the other way counts as inactive or inconclusive. Unless noted, % is scaled to controls: 0 for no effect and ±100 for the full control effect.
SMILES,PI4K2A inh,Giardia kill,Nrf2 inh,KB-V1 MDR tox,KB-3-1 cytotox,A549 tox
O=C(Nc1ncc(Cc2ccccc2)s1)C1CCN(C(=O)c2ccco2)CC1,/,-17.8,20.6µM*,i,i,-10.6%
Cc1ccc2nc(SCC(=O)N3CCCc4ccccc43)nc(=O)n2c1,2.6,-0.4,-14.6%,18.4µM*,i,3.1%
CC(C)(C)OC(=O)N1CCC(c2nnc(SCc3cccc(Cl)c3)o2)CC1,-1.2,/,?,18.4µM*,i,-2.9%
Cc1c(C(=O)Nc2cccc(Oc3ccccc3)c2)sc(=O)n1Cc1ccc(F)cc1,1.6,/,/,?,?,/
CCn1c(SCc2cc(=O)[nH]c3ccccc23)nc2c1c(=O)n(C)c(=O)n2C,0.6,-7.4,/,16.4µM*,i,5.6%
Cc1cc2c(s1)c1cnn(Cc3cccc(Cn4ncc5c6sc(C)cc6n(C)c5c4=O)c3F)c(=O)c1n2C,/,/,-3.4%,/,/,0.6%
CC1CC=CC2C1C(=O)N(Cc1ccccc1)C2c1ccc(-c2ccoc2)cc1F (stereo not drawn),/,-16.3,?,/,/,1.3%
COc1ccc2c(c1)c1ncn(CCN3CCCC3)c(=O)c1n2C,-8.2,-12.2,0.6%,8.2µM*,i,3.8%
COc1ccc(-c2nc(CN3CCC(C(=O)NCCCOC(C)C)CC3)c(C)o2)cc1OC,1.1,/,7.4%,i,i,-1.1%
COc1cc(SC)ccc1C(=O)N1CCn2c3c(c4cc(C)ccc42)CCCC31 (stereo not drawn),-1.0,/,4.7%,i,i,1.3%
CN(C(=O)c1ccco1)c1nc(CC(=O)Nc2ccccc2)cs1,-9.4,19.8,?,i,i,22.1%
C/C(=N/OC(=O)c1ccc(C)cc1)c1cccs1,-79.9*,-11.5,12.3%,i,i,-6.6%
COc1ccc(NC(=O)CCc2c(C)nc3c(c2C)c(=O)n(C)c(=O)n3C)c(OC)c1,-5.2,/,3.4%,i,i,0.8%
CCOC(=O)CC(NC(=O)c1ccco1)c1ccc(OC)cc1 (stereo not drawn),3.4,2.6,0.9%,23.1µM*,i,-11.4%
Cc1ccc(C(=O)N[C@H](C(=O)NC2CCCCC2)C(C)C)cc1,1.6,22.5,1.3%,10.3µM*,i,-3.7%
COc1ccc(Cl)cc1N(C)C(=O)CCc1nc(-c2ccc(C)cc2)no1,4.1,-0.6,/,?,i,-4.2%
COc1ccc(/C=N/n2cc(-c3ccccc3)nc2N)cc1,5.1,0.7,15.9%,7.31µM*,3.66µM*,-0.2%
COc1ccc(-c2nc(NC(=O)C3CCN(c4nc5ccccc5o4)CC3)sc2C)cc1,-6.7,14.1,?,i,25.9µM*,?
Cc1nnc(Sc2c(-c3ccccc3)c3ccc(Cl)cc3[nH]c2=O)s1,-1.2,0.1,18.4µM*,i,i,-12.6%
COc1cc2c(cc1OC)/C(=C/C(=O)c1cccc([N+](=O)[O-])c1)NCC2,1.0,?,13µM*,?,i,?
COc1ccc(NC(=O)c2cc(S(=O)(=O)Nc3ccc(OC)cc3)cs2)cc1,-3.8,-9.7,?,20.6µM*,i,0.3%
Cc1ccc(C)c(NC2=NC3(CCCCC3)N=C(N)N2)c1,6.0,-9.6,3.3%,i,18.4µM*,7.2%
Cc1cc(C(=O)N2CCN(c3ncccn3)CC2)sc1-c1ccccc1,-1.5,8.1,?,20.6µM*,i,4.3%
CCSc1nc(-c2ccc(Cl)cc2)nc2c1Cc1c(CO)cnc(C)c1O2,-4.0,/,?,?,i,0.8%
O=C(Nc1sc2c(c1C(=O)c1ccccc1)CCCC2)c1cccnc1,1.7,-3.2,-5.5%,i,i,2.5%
S=c1[nH]nc(-c2n[nH]c3c2CCC3)n1N=Cc1c[nH]c2ccccc12,0.1,/,/,/,/,/
CN(C)c1ccc(-c2nn3c(-c4cccnc4)nnc3s2)cc1,-4.9,-3.3,/,?,i,-3.1%
CC(=O)NC(c1ccc2ccccc2c1)c1ccc2cccnc2c1O (stereo not drawn),6.7,-3.2,14.6µM*,?,?,-20.4%
